From PubChem BioAssay
14-3-3 Bad inh: disrupts binding of bovine 14-3-3 zeta to phospho-Bad peptide. P63103. TR-FRET 14-3-3zeta/Dy647-pBad peptide displacement, 1 h. inhibition, % at 21.7 µM. hit rate 0.71% among 220,000;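 active = inhibition above about 70%, limit read from the data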;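 note: 0% = full 14-3-3 plus peptide FRET controls and 100% = background without 14-3-3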
bovine MsrA act: activators of bovine methionine sulfoxide reductase A; purified bovine MsrA, absorbance read-out; activation, % at 10.6 µM; hit rate 0.3% among 360,000; AID 602163; in the data active = activation above about 7.5%;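 note: 0% = vehicle and 100% = reference activator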
pCIP destab: compounds decreasing mouse p/CIP protein stability; Q05BA5; F442A p/CIP-EGFP cells, EGFP fluorescence, 16 h; decrease of EGFP signal, % at 10 µM; hit rate 0.01% among 290,000;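 active = EGFP signal decrease of at least 30% at 10 µM or well 3 SD below plate mean, unless failing retest; inactive = the rest, including hits failing retest or dose response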
Target sequence (Q05BA5 1-1403): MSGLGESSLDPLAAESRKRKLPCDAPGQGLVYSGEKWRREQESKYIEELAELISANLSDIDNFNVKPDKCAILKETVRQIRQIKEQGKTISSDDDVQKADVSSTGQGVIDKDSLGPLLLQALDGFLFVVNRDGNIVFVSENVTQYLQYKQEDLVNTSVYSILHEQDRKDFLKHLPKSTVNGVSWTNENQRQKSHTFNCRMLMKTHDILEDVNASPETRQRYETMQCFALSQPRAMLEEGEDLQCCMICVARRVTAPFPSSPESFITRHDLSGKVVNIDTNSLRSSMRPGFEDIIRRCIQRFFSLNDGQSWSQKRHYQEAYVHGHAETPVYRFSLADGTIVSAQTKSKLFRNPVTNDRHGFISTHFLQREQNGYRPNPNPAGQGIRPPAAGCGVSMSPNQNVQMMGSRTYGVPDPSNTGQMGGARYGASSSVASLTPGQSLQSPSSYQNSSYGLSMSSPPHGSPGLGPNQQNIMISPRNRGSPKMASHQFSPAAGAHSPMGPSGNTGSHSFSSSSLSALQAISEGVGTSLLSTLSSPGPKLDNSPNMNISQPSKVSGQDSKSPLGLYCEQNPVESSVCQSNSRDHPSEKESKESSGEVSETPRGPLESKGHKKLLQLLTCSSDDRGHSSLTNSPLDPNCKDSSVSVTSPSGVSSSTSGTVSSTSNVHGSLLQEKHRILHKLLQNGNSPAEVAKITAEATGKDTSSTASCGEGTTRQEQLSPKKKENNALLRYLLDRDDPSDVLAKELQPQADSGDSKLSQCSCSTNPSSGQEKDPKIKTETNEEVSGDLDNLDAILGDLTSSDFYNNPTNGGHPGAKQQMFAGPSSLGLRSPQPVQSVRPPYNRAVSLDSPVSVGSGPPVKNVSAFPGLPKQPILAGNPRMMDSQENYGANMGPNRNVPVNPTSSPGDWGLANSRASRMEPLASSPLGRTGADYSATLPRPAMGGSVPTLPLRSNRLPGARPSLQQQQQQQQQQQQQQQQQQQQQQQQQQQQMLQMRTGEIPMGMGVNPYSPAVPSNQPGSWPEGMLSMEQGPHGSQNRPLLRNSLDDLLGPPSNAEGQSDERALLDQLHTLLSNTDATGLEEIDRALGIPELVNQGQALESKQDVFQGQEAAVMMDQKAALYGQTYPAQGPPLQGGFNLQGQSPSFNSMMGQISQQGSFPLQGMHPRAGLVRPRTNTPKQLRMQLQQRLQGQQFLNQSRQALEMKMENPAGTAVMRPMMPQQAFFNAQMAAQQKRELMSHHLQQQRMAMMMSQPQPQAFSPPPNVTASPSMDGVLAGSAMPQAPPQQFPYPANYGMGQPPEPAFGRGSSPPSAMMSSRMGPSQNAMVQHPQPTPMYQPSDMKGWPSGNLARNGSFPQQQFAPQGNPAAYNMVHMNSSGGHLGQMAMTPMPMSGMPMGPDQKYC
MsrA inhibitor: inhibits bovine methionine sulfoxide reductase A; inhibition, % at 15.5 µM; AID 651718; hit rate 0.75% among 360,000; purified bovine MsrA, absorbance read-out;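 note: 0% = vehicle wells with enzyme and 100% = reference inhibitor wells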
MsrA conf: bovine MsrA inhibition, confirmed | shares compounds with MsrA inhibitor | purified bovine MsrA, absorbance read-out | inhibition, % at 15.5 µM | hit rate 41% among 2,300 | AID 651822;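 note: coupled to thioredoxin reductase with NADPH and selenocystamine and DMSO as substrate; 0% = vehicle only and 100% = full effect of reference inhibitor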
Numbers without * were called inactive; nt = not tested or not shown. A selection: hits, their analogues and other compounds. The true share with any hit is near 1.4%. Cut-off read from the data, not from the text of the source, unless noted: active = inhibition above about 4.5%; inactive = the rest.

SMILES | 14-3-3 Bad inh | bovine MsrA act | pCIP destab | MsrA inhibitor | MsrA conf
CC(C)c1nn2c(=O)cc(CSc3ccccc3NC(=O)c3ccccc3F)nc2s1 | nt | -9.8 | -2.7 | 1.2 | nt
Cc1cc(C)nc(NS(=O)(=O)c2ccc(N)cc2)n1 | 3.8 | -0.5 | 2.7 | 0.0 | nt
COc1ccc(/C=C2\SC(=O)N(CC(=O)NN3CCN(C)CC3)C2=O)cc1OC | 1.0 | -4.2 | -5.2 | 4.9* | 3.1
COc1cc(OC)c(/C=N/NC(=O)c2ccncc2)cc1Br | -3.7 | -3.8 | -12.0 | 5.2* | 3.9
COc1cccc(CNC(=O)[C@H]2CCCN2C(=O)[C@H]2CCCN2C(=O)c2ccc(F)cc2F)c1 | nt | nt | nt | -0.2 | nt
CCCN1C(=O)c2[nH]nc(-c3ccccc3)c2C1c1ccc(C)cc1 (stereo not drawn) | nt | nt | nt | 0.1 | nt
Cc1ccc(C(Nc2ccccc2)c2ccc3ccc(C)nc3c2O)c(C)c1 (stereo not drawn) | nt | nt | nt | 0.0 | nt
COC(=O)[C@]12C[C@H](CC(=O)NCCc3ccccc3OC)C(=O)N(Cc3ccc4c(c3)OCO4)C1=C[C@H](COCc1ccccc1)O[C@@H]2C | nt | nt | nt | 0.9 | nt
Cc1ccccc1-c1nc(CS(=O)(=O)CC(=O)N2CCCCC2)c(C)o1 | nt | -1.5 | -7.5 | 1.0 | nt
COc1ccccc1/C=C/C=N/NC(=O)c1ccncc1 | -18.4 | -7.9 | 5.5 | 9.0* | 5.0*
CC(=O)Oc1cc2c(c3ccccc13)CCC2=O | nt | -2.6 | nt | -0.2 | nt
COc1ccc(/C=N/NC(=S)Nc2ccccc2)cc1 | -26.0 | -8.4 | -22.8 | 4.9* | 3.7
CCc1cc2c(nc1CC)CCCN2Cc1ccc(Br)cc1 | nt | nt | nt | 0.6 | nt
COc1ccc(C(=O)ON=C2C=C(C)C(=O)C(C)=C2)cc1 | -5.0 | -2.3 | -9.9 | -0.8 | nt
CCOC(=O)C1(Cc2ccccc2C)CCCN(C(=O)c2ccc(CSC)o2)C1 (stereo not drawn) | nt | -12.3 | -12.4 | 0.7 | nt
CNc1nc(N)c([N+](=O)[O-])c(NCCO)n1 | 5.2 | -5.9 | 1.3 | 5.0* | 4.1
O=C(O)c1cccc(-c2ccc(/C=N/NC(=O)C3COc4ccccc4O3)o2)c1 (stereo not drawn) | 2.5 | -10.0 | 1.1 | 4.7* | 2.8
COc1ccc(/C=N/Nc2nc(C)nc(N)n2)cc1 | nt | -4.2 | 3.5 | 4.7* | 3.3
O=C(NCc1ccccc1)[C@H]1CCCN1C(=O)[C@H]1CCCN1C(=O)c1cccc(Cl)c1 | nt | nt | nt | -0.2 | nt
Cc1cccc(C)c1NC(=O)/C(C#N)=C/c1cccs1 | 0.3 | -9.2 | -8.1 | 6.9* | 4.1
N#C/C(=C(/O)COC(=O)c1cccnc1Cl)c1nc2ccccc2[nH]1 | -17.7 | -2.1 | 11.9 | 4.7* | 1.4
Cc1ccc(S(=O)(=O)N2CCC(=O)N([C@H](COCc3ccc(C(F)(F)F)cc3)Cc3ccccc3)CC2)cc1 | nt | -0.9 | nt | 0.4 | nt
CCc1cc2c(=O)c(-c3nc4ccccc4n3C)c(C)oc2c(CN(CC)CC)c1O | -3.6 | -2.1 | -13.3 | 5.3* | 3.5
CC(=O)N1CCN(c2ccc(N3CCN(Cc4ccccc4)[C@@H](C)C3)c(C)c2)[C@@H](C)C1 | nt | nt | nt | -1.0 | nt
O=C1NC(N2CCOCC2)=N/C1=C/c1ccc2c(c1)OCO2 | -5.1 | -4.2 | 3.1 | 4.9* | 3.0
SMILES | 14-3-3 Bad inh | bovine MsrA act | pCIP destab | MsrA inhibitor | MsrA conf
CCOC(=O)CSc1nc(=O)n2ccc(C)cc2n1 | -7.8 | -4.3 | 4.8 | 4.7* | 0.2
Cc1c(C(=O)N(C)C)sc2nc(-c3ccccn3)[nH]c(=O)c12 | 3.2 | -5.6 | -0.8 | 5.8* | 3.1
O=C(N[C@@H](Cc1cccnc1)C(=O)N1CCC[C@H]1C(=O)NCCc1ccccc1Cl)c1ccc(Cl)cc1Cl | nt | nt | nt | 1.6 | nt
COC(=O)N1C[C@@H]2Oc3nccnc3O[C@@H]2C[C@@H]1c1ccccc1Br | nt | nt | nt | -0.7 | nt
COc1ccccc1NS(=O)(=O)c1ccc(N/N=C(\C)C(C)C)c([N+](=O)[O-])c1 | -3.7 | nt | -4.4 | 9.2* | 3.9
Cc1ccc(OCC(=O)N/N=C\c2ccc(-c3cccc(C(=O)O)c3)o2)c(C)c1 | 3.7 | -5.7 | 5.0 | 5.3* | 3.7
CN(C)c1ccc(-c2nc3ccccc3c(=O)[nH]2)cc1 | 2.7 | -13.6 | 7.3 | 6.0* | 4.1
COc1ccccc1C(=O)Nc1nnc(S(=O)(=O)N2CCN(c3ccc(F)cc3)CC2)s1 | nt | -2.4 | 8.3 | -0.1 | nt
COc1cc(OC)c(OC)cc1/C=N/NC(=O)c1cnccn1 | -9.7 | -1.6 | -2.6 | 6.2* | 3.5
Nc1nnc(CC(=O)N/N=C/c2ccc(-c3ccccc3)o2)s1 | 1.5 | -5.2 | -4.3 | 6.6* | 7.9*
CCCCOc1ccc(C2=CSC3=NCCN23)cc1[N+](=O)[O-] | nt | -1.9 | 3.4 | 0.4 | nt
Nc1nc(NCc2ccccc2)nc(NCCO)c1[N+](=O)[O-] | 4.3 | -7.1 | -0.1 | 4.2 | nt
Cc1cc(N2CCN(CC(C)(C)O)C[C@H]2C)ccc1N1CCN(Cc2ccccc2)[C@H](C)C1 | nt | nt | nt | 2.1 | nt
C#CCN(Cc1ccco1)C(=O)c1nnc2c3ccccc3n(S(=O)(=O)c3ccccc3)c2n1 | nt | nt | nt | 0.1 | nt
CCOC(=O)Nc1ccc2c(c1)N(C(=O)CN(CC)CC)c1ccccc1CC2 | nt | -0.3 | -1.2 | -0.8 | nt
COc1ccc(NC(=O)Cc2nnc(SCC(=O)NC3CCCCC3C)n2C)cc1 (stereo not drawn) | nt | -3.7 | -5.2 | 0.0 | nt
CCN(CC)c1ccc(/C=N/NC(=O)c2cccc(N3CCCC3=O)c2)cc1 | -6.8 | -4.0 | -2.1 | 2.2 | nt
COc1cc(OC)c(/C=N/NC(N)=S)cc1Br | 18.9 | -2.8 | 2.7 | 5.3* | 4.2
CCCCOc1ccc(-c2csc(N)n2)cc1[N+](=O)[O-] | -12.4 | -5.0 | 1.1 | 9.4* | 4.4
O=C(Cc1cn(Cc2ccccc2)c2ccccc12)Nc1ccc(Nc2cccnc2)cc1 | nt | nt | nt | 1.4 | nt
Nc1nc(NC(=O)c2ccccc2)nn1-c1ccccc1 | 7.3 | -3.3 | -5.0 | 2.4 | nt
COc1ccc(NC(=O)c2sc3nc(N4CCOCC4)c4c(c3c2N)CC(C)(C)OC4)cc1 | nt | -3.1 | -3.0 | 0.0 | nt
C[C@@H]1ON(C)[C@H]2C[C@H]3c4[nH]c5c(-c6ccc(Cl)cc6)cccc5c4CCN3C(=O)[C@@H]12 | nt | nt | nt | -0.2 | nt
COc1ccc(CC(=O)N/N=C/c2ccc(-c3ccc(F)cc3)o2)cc1OC | 2.5 | -5.4 | -7.4 | 1.2 | nt
O=C(Nc1cccc(-c2nc3cccnc3s2)c1)c1cccnc1Cl | 7.3 | -11.8 | -2.4 | 1.6 | nt
O=c1nc(N/N=C/c2ccccn2)cn[nH]1 | -12.7 | -1.9 | -2.7 | 4.7* | 3.1
CCc1nccn1C(=O)c1cnn2c(C(F)F)cc(-c3ccc(C)cc3)nc12 | 5.9 | -8.6 | -3.7 | 4.8* | 25.6*
CCCc1nn2c(N)c(/C=C3\C=Nc4ccccc43)c(=O)nc2s1 | 2.5 | -4.2 | -1.9 | -0.9 | nt
CCOC(=O)c1cc(C(=O)OCC)c(=O)[nH]c1N1CCCC1 | 2.1 | -11.2 | 2.9 | 6.8* | 4.3
CC(=O)Nc1ccccc1OCC(=O)NCCC1=CCCCC1 | -3.6 | -3.2 | -11.6 | 0.5 | nt
